Hit rate of the full screen: of about 300,000 compounds, about 37,000 (12%) were called active. The entries come from a sample that favours actives as a whole. Unmarked numbers belong to inactive results. Cut-off read from the data, not from the text of the source: active = max response mostly above about 13% (no sharp cut-off); inactive = mostly below about 14%.
Assay: Cycloheximide Counterscreen for Small Molecule Inhibitors of Shiga Toxin; note: read at 38.3 µM for the half of the compounds with a filed dose; 0% is about no effect
Details: cell reporter, cycloheximide protein synthesis inhibition counterscreen; active compounds read high

Row | SMILES | max response
1 | Cc1ccc(C(c2nnnn2CS(=O)(=O)c2ccc(C)cc2)N2CCC(C)CC2)cc1 (centres undefined) | 1.26%
2 | CS(=O)(=O)N(Cc1ccccc1)c1ccc(C(=O)NN=C2CCCCCC2)cc1 | 0.492%
3 | CN1CCN(c2ncc3c(n2)CC(c2ccccc2F)CC3=O)CC1 (centres undefined) | -2.88%
4 | Cc1cc(=O)n2[nH]c(-c3cccc(Cl)c3)cc2n1 | 6.54%
5 | Cc1cccc(C(=O)NNC(=O)CSc2nnc(C(C)C)n2C)c1 | -5.35%
6 | COc1ccccc1C1C(C#N)=C(N)Oc2c1c(-c1ccccc1)nn2-c1ccccc1 (centres undefined) | 10.5%
7 | Cc1ccc(C(=O)N/C(=C/c2cccs2)C(=O)NCC2CCCO2)cc1 (centres undefined) | -3.91%
8 | CC1CCCCC1NC(=O)/C(C#N)=C/C=C/c1ccccc1[N+](=O)[O-] (centres undefined) | 32.9% (active)
9 | COc1ccc(C(C)NC(=O)C2CCCC2)cc1 (centres undefined) | -0.457%
10 | CC(C)NC(=O)COCc1cc(-c2ccc3c(c2)OCO3)on1 | 34.6% (active)
11 | O=C1N=C(N2CCCC2)S/C1=C\c1cccc(Br)c1 | 20.2% (active)
12 | Cc1c(NC(=S)NCc2ccc(F)cc2)cccc1[N+](=O)[O-] | -2.87%
13 | COc1ccc(C(=O)NCCNc2ccc([N+](=O)[O-])cn2)cc1 | 4.73%
14 | CCOc1cc(/C=C2\C(=N)N3N=C(C)SC3=NC2=O)ccc1OCCOc1ccccc1 | -1.53%
15 | COc1ccc(N2CCN(C(=O)c3cccs3)CC2)cc1 | 20.7% (active)
16 | C/C(=N/NC(=O)C1COc2ccccc2O1)c1ccco1 (centres undefined) | 4.02%
17 | COc1ccc(S(=O)(=O)N2CCN(C)CC2)c(C)c1 | -3.62%
18 | COc1ccc(C(=O)N2CCCC(C(=O)c3ccccc3OC)C2)cc1OC (centres undefined) | 9.55%
19 | CC(=O)Nc1ccc(NC(=O)COc2ccc(-c3ccccc3)cc2)cc1 | 1.23%
20 | COc1ccc(NC(=O)C2CCC(CNS(=O)(=O)c3csc(C(N)=O)c3)CC2)cc1OC (centres undefined) | -7.21%
21 | O=C(NCCNc1ccc([N+](=O)[O-])cc1)c1cccc2c(Br)cccc12 | -5.64%
22 | CN(C)CCCSc1ccccc1NC(=O)/C=C/c1ccccc1 | 5.31%
23 | COc1ccc(Nc2ncnc3sc(C)cc23)cc1 | 41% (active)
24 | CCOc1ccccc1NC(=O)Cc1cccs1 | -3.39%
25 | CC(=O)Cc1nsc(NC(=O)c2csc3c2CCCC3)n1 | 16.6% (active)

Row | SMILES | max response
26 | O=C(CSc1n[nH]c(=O)n1-c1ccccc1)Nc1ccccc1C(F)(F)F | -2.47%
27 | CCOc1cccc(/C=N/N2C(=O)CSC2=S)c1O | 13.3% (active)
28 | Cc1ccc(S(=O)Cc2ccc(C(=O)N3CCN(C4CCCCC4)CC3)o2)cc1 (centres undefined) | 0.779%
29 | Oc1ccc(N=Cc2c(O)ccc3ccccc23)cc1 | 4.29%
30 | CCn1c(SCC(=O)Nc2ccc(S(=O)(=O)Nc3onc(C)c3C)cc2)nnc1-c1ccccc1 | 5.03%
31 | Cc1nc2ccc(C(=O)N3CCN(c4ccccc4)CC3)cc2s1 | -1.5%
32 | Cc1ccccc1OCC(=O)Nc1ccc(S(=O)(=O)N2CCOCC2)cc1 | 4.38%
33 | COc1ccc(N2CCN(C(=S)Nc3ccc(S(N)(=O)=O)cc3)CC2)cc1 | -1.06%
34 | COc1cccc(CNc2ncc(-c3ccccc3)n2C)c1 | 23.9% (active)
35 | OCc1ccc(OCCCOc2cccc3cccnc23)cc1 | 1.36%
36 | O=c1c2ccccc2ncn1/N=C/c1ccccc1 | 40.3% (active)
37 | CCn1cc(/C=C(\NC(=O)c2cc(OC)c(OC)c(OC)c2)C(=O)N2CCN(C)CC2)c2ccccc21 | -3.51%
38 | Cc1ccc(C)c(NC(=O)c2ccc3nccnc3c2)c1 | 5.91%
39 | COc1cc2c(cc1OC)C(C)N(S(=O)(=O)c1cnc(Cl)c(Cl)c1)CC2 (centres undefined) | 11.2%
40 | CN1C(=O)/C(=N/OC(=O)c2ccccc2Br)c2ccccc21 | 3.18%
41 | CC1(C(=O)N/N=C/c2cc3c(cc2Br)OCO3)CC1(Br)Br (centres undefined) | 4.29%
42 | COCc1ccc(C(=O)N2CCc3c([nH]c4ccccc34)C2c2ccccn2)s1 (centres undefined) | -4.02%
43 | O=c1oc2ccccc2c(NC2CCCCC2)c1NS(=O)(=O)c1ccc(Cl)cc1 | -6.15%
44 | COc1cccc(NC(=O)C2CCCN(c3ncnc4c3nc3n4CCCCC3)C2)c1 (centres undefined) | 9.28%
45 | Cc1ccc(S(=O)(=O)c2nnn3c2nc(N2CCN(c4ccccn4)CC2)c2ccccc23)cc1 | -2.94%
46 | COc1cccc(C(=O)NNS(=O)(=O)c2ccc(F)cc2)c1 | 11.3%
47 | Cc1c(Cl)cccc1NC(=O)[C@@]1(CC(=O)O)CC(/C=C/c2ccccc2)=NO1 | 9.29%
48 | CC1CN(S(=O)(=O)c2cccc(C(F)(F)F)c2)CN1C(=O)N1CCOCC1 (centres undefined) | -5.77%
49 | C/C(CCC(=O)OC[C@H]1O[C@H](C#Cc2ccccc2)C=C[C@@H]1Oc1ccc(C)cc1)=N\OC[C@@H](O)[C@H]1O[C@@H]2OC(C)(C)O[C@@H]2[C@H]1O | 1.29%
50 | CCOC(=O)C(C)Oc1cccc2c(=O)n(CC(=O)NCCc3ccc(OC)c(OC)c3)ccc12 (centres undefined) | -2.75%

Row | SMILES | max response
51 | CC(=O)Nc1ccc(/C(C)=N/NC(=O)CN(c2ccccc2Br)S(C)(=O)=O)cc1 | 8.32%
52 | Brc1ccc2c(c1)[C@H]1OCC[C@H]1[C@@H](c1cccs1)N2 | 8.72%
53 | CC1(C)O[C@@H]2C[C@@H]3[C@H]4C[C@@H](F)C5=CC(=O)C=C[C@]5(C)[C@@]4(F)[C@@H](O)C[C@]3(C)[C@]2(C(=O)CO)O1 | 7.66%
54 | CCOc1ccc(S(=O)(=O)NCCCn2ccnc2)cc1NC(C)=O | -3.29%
55 | Cc1ccc(SC(=O)COc2ccc(C)c(C)c2)cc1 | -5.87%
56 | COc1ccccc1CC(=O)NCCc1c[nH]c2ccccc12 | 5.67%
57 | COC(=O)c1cc(N2CCNCC2)nc2ccccc12 | -0.723%
58 | COc1cc(/C=N/NC(=O)Nc2ccccc2)ccc1OCCOc1ccccc1C | -1.6%
59 | C/C(CC(=O)Nc1ccc(N(C)C)cc1)=N\NC(=O)c1ccccc1F | 38.4% (active)
60 | COc1ccc(NC(=O)C2COc3ccccc3O2)cc1 (centres undefined) | 41% (active)
61 | COc1nc(-c2ccc(Cl)cc2)ccc1-c1noc(-c2cccs2)n1 | -1.17%
62 | O=C(O)c1ccc(COCC(F)(F)F)cc1 | -3.85%
63 | CCOCCCN(C)C1CCN(C(=O)c2oc3ccccc3c2NC(=O)Cc2cccc([N+](=O)[O-])c2)CC1 | -8.08%
64 | O=C(Nc1ccc(C(=O)O)c(O)c1)c1ccccc1 | -3.21%
65 | COc1ccccc1C(=O)Nn1c(-c2cccs2)nc2ccccc2c1=O | 2.63%
66 | O=C(NCCc1ccc(Cl)cc1)c1cccc(N2CCCC2=O)c1 | 21.3% (active)
67 | COc1ccc(C(=O)Nc2ccnn2C2CCN(Cc3ccncc3)CC2)cc1 | 7.85%
68 | COCCNC(=O)NC(=O)COC(=O)C1(c2ccc(Cl)cc2)CC1 | 7.97%
69 | COc1ccc(N(C)C(=O)C2CCN(S(=O)(=O)c3cccc4nsnc34)CC2)cc1 | -1.67%
70 | CC(=O)Nc1cccc(Nc2nc(-c3cccs3)nc3ccccc23)c1 | 13.3%
71 | COc1cc(C2CC(=O)c3cnc(NC(C)=O)nc3C2)cc(OC)c1OC (centres undefined) | -4.71%
72 | CC(=O)c1c(O)cc2n(c1=O)-c1ccc(Cl)cc1C2(C)C | -1.91%
73 | CC(CNc1ccc([N+](=O)[O-])cc1)NC(=O)c1ccccc1Br (centres undefined) | -2.28%
74 | CC(=O)c1ccc(N2CCN(CC(O)c3ccccc3)CC2)cc1 (centres undefined) | 5.47%
75 | C=CCN1C(=O)C(O)(CC(=O)c2ccccn2)c2ccccc21 (centres undefined) | -4.4%

Row | SMILES | max response
76 | N#Cc1ccc(C(=O)Nc2nc(-c3cccs3)c(C(=O)C(F)(F)F)s2)cc1 | 0.458%
77 | COc1cc(C(=O)OCC(=O)NC(C)CCc2ccccc2)cc(OC)c1OC (centres undefined) | -8.18%
78 | O=C(CSc1nc(C2CC2)nc2ccccc12)Nc1cccc(O)c1 | -1.26%
79 | COC(=O)c1c(C)[nH]c(C(=O)NCCc2ccc(S(N)(=O)=O)cc2)c1C | -10.2%
80 | O=C(COC(=O)/C=C/c1cccs1)NC1CCCCC1 | -0.796%
81 | COc1ccc2oc(-c3cccc(NC(=O)CSc4ccc(Cl)cc4)c3)nc2c1 | 14.3% (active)
82 | CC(=O)N/C(=N/c1nc(C)cc(C)n1)Nc1ccc(F)cc1F | -4.27%
83 | O=C(Cn1c(NCCO)nc2ccccc21)c1ccc(Cl)cc1Cl | -1.01%
84 | Cc1cc(N=Nc2ccc3ccccc3c2)ccc1O | 46.6% (active)
85 | COc1cccc(NC(C)=[N+](C)CCNS(=O)(=O)c2ccc(Cl)cc2)c1 | 43.4% (active)
86 | CCOc1ccc(S(=O)(=O)NCCSc2ccccc2)cc1 | -2.61%
87 | O=C(Nc1nc(-c2ccc(-c3ccccc3)cc2)cs1)c1cnccn1 | 35.3% (active)
88 | CCOC(=O)CCCN1CC(O)=C(c2nc3ccccc3s2)C1=N | 6.59%
89 | COc1ccc2nc(SCc3ccccc3)nc(C)c2c1 | 55.9% (active)
90 | O=C(CCc1nnc2ccc(NCc3ccccc3Cl)nn12)NCC1CCN(C2CCCC2)C1 (centres undefined) | -4.64%
91 | CCCC[C@]12Cc3cc(OC)c(OC)cc3C(O1)C1=C(CC3(CCCCC3)OC1=O)O2 | -1.97%
92 | COc1ccc(OCc2cc(C(=O)N3CCCC3)no2)c2ccccc12 | 65.1% (active)
93 | CCOc1ccc(C(=O)Nc2cc(OC)ccc2OC)cc1 | -3.82%
94 | COc1ccc(C2=NN(C(C)=O)C(c3ccccc3)C2)cc1 (centres undefined) | 20.9% (active)
95 | CCOc1ccc2nc(NC(=O)CSc3nc4c(c(=O)n(C)c(=O)n4C)n3CC)sc2c1 | -6.89%
96 | O=C(NC1CCCC1)C(=O)c1c[nH]c2ccccc12 | 49.1% (active)
97 | O=C(Cc1ccccc1Cl)N1CCOCC1 | -3.01%
98 | COc1ccc(NS(=O)(=O)c2ccc(O)c(C(=O)OCC(=O)NC3CCCCC3)c2)cc1 | 0.885%
99 | Cc1cccc(NS(=O)(=O)c2ccc(C(=O)NCC(C)(C)N3CCOCC3)cc2)c1C | -1.4%

From PubChem BioAssay AID2314 (National Center for Advancing Translational Sciences (NCATS), 2010)
